Experimental data published in PubChem BioAssay AID1159580 (chemical genetic matrix, 2015).
About 2,000 (36%) of roughly 5,500 compounds were called active. Another 18% or so got no clear call; they are omitted. No stated cut-off is given here; in the data, active means normalized growth mostly below about 0.91 (no sharp cut-off); inconclusive means no clear call, values can overlap the other calls; inactive means mostly above about 0.92. The list shows a part of the results.

Experiment: chemical genetic growth profiling, strain panel (AID 1159580);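 further: tested at 20 µM; growth read once vehicle control cultures reached saturation at 30 °C; 1 = growth at the plate median or of vehicle wells; lower values mean less growth of the strain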
Details: S. cerevisiae deletion strains, growth OD

Measured: normalized growth

COC(=O)C[C@H]1C(C)(C)C2(Cl)O[C@@]34CC2C(=O)[C@]1(C)C3CC[C@]1(C)C4=CC(=O)O[C@H]1c1ccoc1 (stereo not given in full)
inactive: locus YAL013W, strain DEP1, active compounds read low 1.01 | locus YBR021W, strain FUR4, active compounds read low 0.995 | locus YBR229C, strain ROT2, active compounds read low 1 | locus YCL029C, strain bik1, active compounds read low 1.01 | locus YDL035C, strain GPR1, active compounds read low 1.02 | locus YDL074C, strain BRE1, active compounds read low 0.989 | locus YDL101C, strain DUN1, active compounds read low 0.997 | locus YDL134C, strain PPH21, active compounds read low 0.999 | locus YDL185W, strain tfp1, active compounds read low 0.994 | locus YDL192W, strain arf1, active compounds read low 0.99 | locus YDR101C, strain arx1, active compounds read low 0.993 | locus YDR162C, strain NBP2, active compounds read low 0.971 | locus YDR318W, strain mcm21, active compounds read low 1 | locus YDR388W, active compounds read low 0.993 | locus YDR502C, strain sam2, active compounds read low 0.996 | locus YEL061C, strain CIN8, active compounds read low 1 | locus YER110C, active compounds read low 0.993 | locus YER155C, strain BEM2, active compounds read low 1.01 | locus YER167W, strain BCK2, active compounds read low 1.01 | locus YGL078C, strain dbp3, active compounds read low 0.99 | locus YGL086W, strain mad1, active compounds read low 0.989 | locus YGL248W, strain PDE1, active compounds read low 1 | locus YGR078C, strain PAC10, active compounds read low 0.991 | locus YGR135W, strain pre9, active compounds read low 0.976 | locus YGR252W, strain gcn5, active compounds read low 0.966 | locus YHR030C, strain SLT2, active compounds read low 0.999 | locus YHR079C, strain IRE1 (second series), active compounds read low 0.996 | locus YHR094C, strain hxt1, active compounds read low 0.995 | locus YHR129C, strain ARP1, active compounds read low 1 | locus YHR200W, strain rpn10, active compounds read low 0.992 | locus YIL066C, strain RNR3, active compounds read low 1.01 | locus YIL073C, strain SPO22, active compounds read low 1 | locus YIL125W, strain kgd1, active compounds read low 1 | locus YIR030C, strain dcg1, active compounds read low 0.986 | locus YJL095W, strain BCK1, active compounds read low 0.996 | locus YJL134W, strain LCB3, active compounds read low 1.01 | locus YJL168C, strain set2, active compounds read low 0.987 | locus YJL187C, strain SWE1 (second series), active compounds read low 1 | locus YJR075W, strain HOC1, active compounds read low 1.01 | locus YKL009W, strain mrt4, active compounds read low 0.983 | locus YKL068W, active compounds read low 1.01 | locus YKL085W, strain MDH1 (second series), active compounds read low 0.996 | locus YKL085W, strain MDH1, active compounds read low 0.996 | locus YKR001C, strain vps1, active compounds read low 1 | locus YLR039C, strain RIC1, active compounds read low 1.05 | locus YLR058C, strain SHM2, active compounds read low 1 | locus YLR102C, strain apc9, active compounds read low 1 | locus YLR268W, strain sec22, active compounds read low 1 | locus YLR342W, strain FKS1 (second series), active compounds read low 1.02 | locus YLR371W, strain rom2, active compounds read low 0.996 | locus YLR418C, strain cdc73, active compounds read low 0.96 | locus YML016C, strain PPZ1, active compounds read low 1.01 | locus YML032C, strain rad52, active compounds read low 0.995 | locus YML124C, strain tub3, active compounds read low 0.992 | locus YMR078C, strain ctf18, active compounds read low 1.01 | locus YMR223W, strain ubp8, active compounds read low 0.979 | locus YMR307W, strain GAS1, active compounds read low 0.957 | locus YNL067W, strain RPL9B, active compounds read low 1 | locus YNL153C, strain GIM3, active compounds read low 1 | locus YNL233W, strain BNI4, active compounds read low 0.995 | locus YNL250W, strain rad50, active compounds read low 0.995 | locus YNL271C, strain bni1, active compounds read low 0.998 | locus YNL298W, strain CLA4, active compounds read low 0.99 | locus YNL307C, strain MCK1, active compounds read low 0.991 | locus YNR052C, strain pop2, active compounds read low 0.998 | locus YOL006C, strain TOP1, active compounds read low 1.02 | locus YOL012C, strain htz1 0.78 | locus YOL147C, strain pex11, active compounds read low 0.99 | locus YOR061W, strain CKA2, active compounds read low 1.01 | locus YOR069W, strain VPS5, active compounds read low 1 | locus YOR136W, strain idh2, active compounds read low 0.988 | locus YOR144C, strain elg1, active compounds read low 0.995 | locus YOR184W, strain ser1, active compounds read low 1.01 | locus YOR316C, strain cot1, active compounds read low 0.988 | locus YPL241C, strain CIN2, active compounds read low 1 | locus YPR119W, strain clb2, active compounds read low 0.989 | locus YPR141C, strain kar3, active compounds read low 0.997 | locus YPR163C, strain tif3, active compounds read low 0.991 | locus YPR167C, strain met16, active compounds read low 0.991 | strain wtn01, active compounds read low 1.02
